GALR2 blocker = blocks the human galanin receptor 2 | O43603 | hit rate 0.39% among 140,000 | inhibition, % at 4 µM | AID 828 | GALR2-expressing cells, antagonist mode; in the data active = inhibition above about 27%;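 note: cells stimulated with galanin 1-16 at roughly its EC80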
S1P2 antag = antagonists of human S1P2 receptor | cell-based S1P2 antagonist assay, inhibition at 5 uM | inhibition, % at 5 µM | hit rate 0.21% among 97,000; in the data active = inhibition above about 45%;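 note: CRE beta-lactamase reporter cells expressing human S1P2 stimulated with S1P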
Target sequence (O95136 whole entry, looked up): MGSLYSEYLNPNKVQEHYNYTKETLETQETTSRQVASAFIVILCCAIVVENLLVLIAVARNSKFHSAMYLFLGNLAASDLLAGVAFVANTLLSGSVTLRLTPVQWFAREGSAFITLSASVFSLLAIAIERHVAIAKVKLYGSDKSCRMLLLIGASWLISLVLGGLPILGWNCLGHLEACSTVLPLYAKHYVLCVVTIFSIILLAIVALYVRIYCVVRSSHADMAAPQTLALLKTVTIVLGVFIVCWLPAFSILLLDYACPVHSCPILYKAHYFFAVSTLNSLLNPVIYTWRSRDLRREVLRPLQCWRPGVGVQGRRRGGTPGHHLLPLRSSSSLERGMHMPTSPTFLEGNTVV
S1P2 agonist = agonists of human S1P2 receptor. O95136. S1P2-expressing cell line, agonist reporter read-out. activation, % at 4.5 µM. hit rate 0.46% among 97,000. AID 729; in the data active = activation above about 16%
GALR2 agonist = GALR2 (human) receptor agonism; hit rate 0.48% among 140,000; GALR2-expressing cells, agonist activation read-out; activation, % (test concentration not listed); AID 803; in the data active = activation above about 5%, passing the limit was not always enough
Numbers stand for hits. Compounds with a hit are over-represented: about 1.2% of the library has one in this group of screens.

`c1ccc2nc3c(nc2c1)[nH]c1ccccc13` gave GALR2 blocker inactive and GALR2 agonist inactive.
For CC(=O)c1cccc(NS(=O)(=O)c2ccc(N/C=C\C(=O)c3ccc(C)cc3)cc2)c1 the results were GALR2 blocker inactive, S1P2 antag 67, S1P2 agonist inactive and GALR2 agonist inactive.
CCc1nccn1S(=O)(=O)c1cc(C)c(OC)cc1C was read as GALR2 blocker inactive, S1P2 antag inactive, S1P2 agonist 16.4 and GALR2 agonist inactive.
For O=C(CSc1ncc(-c2ccccc2)n1CC1CCCO1)N1CCCCC1 (stereo not given) the results were GALR2 blocker inactive and GALR2 agonist inactive.
`COc1ccc(Cn2c3ccc(OC)cc3c3nc4ccccc4nc32)cc1` gave GALR2 blocker inactive and GALR2 agonist inactive.
Cc1ccc(S(=O)(=O)CCC(=O)N2CCc3ccccc32)cc1 was read as GALR2 blocker inactive, S1P2 antag inactive, S1P2 agonist 41.5 and GALR2 agonist inactive.
`CCn1c(-c2cc3c(C(F)(F)F)nn(C)c3s2)n[nH]c1=S` gave GALR2 blocker inactive, S1P2 antag inactive, S1P2 agonist inactive and GALR2 agonist inactive.
Screening CCOC(=O)C1=C(O)/C(=C/c2cc(OC)c(OC)c(OC)c2)SC1=Nc1ccc(OC)cc1 returned GALR2 blocker inactive, S1P2 antag inactive, S1P2 agonist 37 and GALR2 agonist inactive.
Cc1ccccc1-n1c(=O)c(C#N)cc2c(=O)n3ccccc3nc21 was read as GALR2 blocker inactive, S1P2 antag inactive, S1P2 agonist 63 and GALR2 agonist 74.
Screening CC1(C)c2ccccc2N2CCC(=O)NC21/C=C/c1ccco1 (stereo not given) returned GALR2 blocker inactive, S1P2 antag inactive, S1P2 agonist inactive and GALR2 agonist 6.1.
For CC(C)c1cccc(C(C)C)c1NC(=O)COC(=O)c1ccc2c(c1)S(=O)(=O)c1ccccc1C2=O the results were GALR2 blocker inactive and GALR2 agonist inactive.
`Cc1cc(SCC#N)n2nc(C)c(-c3ccccc3)c2n1` gave GALR2 blocker inactive, S1P2 antag inactive, S1P2 agonist 16 and GALR2 agonist inactive.
CCOc1ccc(C(=O)N/N=C/c2ccc(-c3ccc(S(=O)(=O)Nc4ncccn4)cc3)o2)cc1 was read as GALR2 blocker inactive, S1P2 antag inactive, S1P2 agonist inactive and GALR2 agonist inactive.
For CC1CCc2c(sc(Nc3nc4c(F)cccc4s3)c2C(N)=O)C1 (stereo not given) the results were GALR2 blocker inactive and GALR2 agonist inactive.
COc1ccc(NC(=O)COC(=O)c2cc(OC)c(OC)cc2NC(=O)c2ccco2)cc1OC was read as GALR2 blocker inactive, S1P2 antag inactive, S1P2 agonist 18 and GALR2 agonist inactive.
`O=C(COc1ccccc1-c1ccccc1)N/N=C/c1ccc2ccccc2c1` gave GALR2 blocker inactive and GALR2 agonist 6.8.
`CCOc1cc(-c2c(C#N)c(N)nc3c2CCc2ccccc2-3)ccc1O` gave GALR2 blocker inactive and GALR2 agonist inactive.
Screening COc1ccccc1NS(=O)(=O)c1cc([N+](=O)[O-])ccc1N/N=C/c1c(C)[nH]c2ccccc12 returned GALR2 blocker inactive, S1P2 antag 69.3, S1P2 agonist inactive and GALR2 agonist inactive.
`OCCn1c(Cl)nc2ccccc21` gave GALR2 blocker inactive, S1P2 antag inactive, S1P2 agonist inactive and GALR2 agonist inactive.
Screening CN(C)c1ccc(/C=N/n2ncc3ccccc32)cc1 returned GALR2 blocker inactive and GALR2 agonist 25.2.
CN(CC(=O)O)Cc1nc2ccccc2[nH]1 was read as GALR2 blocker inactive, S1P2 antag inactive, S1P2 agonist inactive and GALR2 agonist inactive.
c1ccc(-c2c3ccccc3nc3[nH]c4ccccc4c23)cc1 was read as GALR2 blocker inactive and GALR2 agonist 5.0.
NC(=O)c1nn(-c2ccccc2)nc1NC(=O)Cn1nnc(-c2ccccc2)n1 was read as GALR2 blocker inactive and GALR2 agonist 5.2.
CC(C)NC(=O)c1ccc2c(c1)S(=O)(=O)c1ccccc1C2=O was read as GALR2 blocker inactive, S1P2 antag inactive, S1P2 agonist 18.2 and GALR2 agonist inactive.
`C=CCn1c(=O)c(C#N)cc2c(=O)n3ccccc3nc21` gave GALR2 blocker inactive, S1P2 antag inactive, S1P2 agonist 60 and GALR2 agonist 21.
Screening O=C(NC1CCCCC1)c1ccc(Cn2cc(Cl)cn2)cc1 returned GALR2 blocker inactive, S1P2 antag inactive, S1P2 agonist inactive and GALR2 agonist inactive.
Screening Cc1cc(C)n(CCc2nc3c4ccccc4n(CC#N)c(=O)n3n2)n1 returned GALR2 blocker inactive, S1P2 antag inactive, S1P2 agonist 29 and GALR2 agonist inactive.
For O=c1ccn(-c2cccc(C(F)(F)F)c2)nc1-c1ccn(-c2cccc(Cl)c2)n1 the results were GALR2 blocker inactive, S1P2 antag inactive, S1P2 agonist 28 and GALR2 agonist inactive.
For CCOc1ccc(NC(=O)C(=O)N/N=C\c2ccc(CNS(=O)(=O)c3ccccc3)o2)cc1 the results were GALR2 blocker inactive and GALR2 agonist 5.7.
For Nc1nnnn1/N=C/C=C/c1ccccc1 the results were GALR2 blocker inactive and GALR2 agonist inactive.
Screening COC(=O)COC(=O)c1ccc(-n2nnnc2SC)cc1 returned GALR2 blocker inactive, S1P2 antag inactive, S1P2 agonist inactive and GALR2 agonist inactive.
Screening CCN(CC)c1ccc2cc(S(=O)(=O)c3ccc(C)cc3)c(=O)oc2c1 returned GALR2 blocker inactive and GALR2 agonist 6.0.
Screening CCc1cccc(C)c1NC(=O)CCCC(=O)O returned GALR2 blocker inactive, S1P2 antag inactive, S1P2 agonist inactive and GALR2 agonist inactive.
Screening CC(=O)Nc1ccc(NC(=O)/C(Cl)=C/c2ccccc2)cc1 returned GALR2 blocker inactive, S1P2 antag inactive, S1P2 agonist 35 and GALR2 agonist inactive.
Screening COc1cccc(-n2nnnc2SCC(=O)Nc2ccc(C(C)=O)cc2)c1 returned GALR2 blocker inactive, S1P2 antag inactive, S1P2 agonist inactive and GALR2 agonist inactive.
`CCOC(=O)C1=C(C)NC(C)=C(C(=O)OCC)C1c1sccc1C` gave GALR2 blocker inactive, S1P2 antag inactive, S1P2 agonist inactive and GALR2 agonist inactive.
`CCN(Cc1nc2ccccc2c(=O)[nH]1)Cc1nc2cc(OC)c(OC)cc2c(=O)[nH]1` gave GALR2 blocker inactive, S1P2 antag inactive, S1P2 agonist 17.6 and GALR2 agonist inactive.
CCN(CC)C(=S)SCC(=O)NC12CC3CC(CC(C3)C1)C2 was read as GALR2 blocker inactive and GALR2 agonist inactive.
Cc1cc(C)n2cc(CSc3nnnn3-c3ccc(Cl)cc3)nc2n1 was read as GALR2 blocker inactive, S1P2 antag inactive, S1P2 agonist 106 and GALR2 agonist inactive.
Screening CCn1c2ccccc2c2cc(Nc3cc(C)nc4ncnn34)ccc21 returned GALR2 blocker 34.2 and GALR2 agonist inactive.
For O=S(=O)(NCC1CCCO1)c1cc(Cl)ccc1Cl (stereo not given) the results were GALR2 blocker inactive, S1P2 antag inactive, S1P2 agonist inactive and GALR2 agonist inactive.

High-throughput results: PubChem, The Scripps Research Institute Molecular Screening Center
